Compound activity as filed in PubChem BioAssay.
Pf Dd2 inh – inhibitors of Plasmodium falciparum Dd2 growth | Potency, µM (top dose mostly 28.9 µM), most hits filed as inhibitors | hit rate 4.3% among 120,000 | P. falciparum Dd2 growth, SYBR Green, 72 h; active = well fitted inhibition curve with a large enough effect; also: nearly all actives have a fitted effect of over 65% in size
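Readout: SYBR Green fluorescence, 485 nm excitation, 535 nm emission, after ~16 h lysis at 37C. Before that, Dd2-infected red cells (2.5% hematocrit) grew 72 h with compound, 29 uM top final concentration.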
A number is an active result; n = inactive; [ ] = remark or other dose. Many of the other results were omitted from the sample, so hits are more common in it than they were.

SMILES | Pf Dd2 inh
CN(C)S(=O)(=O)N(CC(=O)NCCSCc1ccc(Cl)cc1Cl)c1ccccc1 | n
Cc1ccc(CNC(=O)N2CCCC(CN3CCCC3)CC2)cc1 (stereo not drawn) | 4.5µM
CCC(=O)N1CCc2cc(Br)cc(S(=O)(=O)N3CCC(C(=O)Nc4ccc(OC)cc4)CC3)c21 | n
O=C(NCc1cccnc1)C1CCN(Cc2cc3ccccc3n2Cc2ccccc2)CC1 | 11µM
CCCS(=O)(=O)N1CCC2(CCC2OC)CC1 (stereo not drawn) | n
COc1ccc(-c2nn3c(=O)cc(CN4CCN(C(=O)/C=C/c5ccccc5)CC4)nc3s2)cc1 | n
COc1ccccc1CNS(=O)(=O)c1cc(-c2cc(C)no2)ccc1C | n
O=C(Nc1ccccc1)N[C@H]1[C@H](O)[C@@H](N2CCC(Cc3ccccc3)CC2)[C@@H]2OC[C@H]1O2 | n
CCCN(CCC)C(=O)C1CCCN(S(=O)(=O)c2cc(Br)cc3c2N(C(=O)CC)CC3)C1 (stereo not drawn) | n
COc1cccc(CNCCSc2nnnn2C)c1OCc1ccc(Cl)cc1Cl | n
CCOC(=O)CNC(c1ccccc1)c1cc(Br)ccc1NC(=O)c1ccc(Cl)cc1 (stereo not drawn) | 3.98µM
COc1ccc(OC)c(CC(=O)N2CCC3(CC2)OCCCC3O)c1 (stereo not drawn) | n
CCN(CC)Cc1nc(C2(O)CCN(C(=O)c3cccc(F)c3)CC2)cs1 | n
Cc1ccc(CN2CCC(CNc3cc(C4CC(O)C4)ncn3)CC2)o1 (stereo not drawn) | n
O=C1Nc2ccccc2CC12CCCCN2Cc1ccc(F)cc1 (stereo not drawn) | n
COc1ccc(OCCn2c(NC(=O)c3ccc(OC)cc3)nc3ccccc32)cc1 | n
COc1ccc(OCCn2c(C(C)Oc3ccccc3)nc3ccccc32)cc1 (stereo not drawn) | n
COc1ccccc1CCC(=O)Nc1ccc(-c2nnc3n2CCCC3)cc1 | n
O=C([C@@H]1C[C@H](Oc2ccccc2)CN1C(=O)C1(c2ccccc2)CC1)N1CCCC1 | 1.8µM
CCN(c1ccccc1)S(=O)(=O)c1cc(Br)cc2c1N(C(=O)C1CC1)CC2 | 1.1µM
Cn1ccnc1-c1ccc(N2CC[C@@]3(O)CCN(S(C)(=O)=O)C[C@H]3C2)nn1 | n
CCOc1ccc(-n2c(=O)c3c4c(sc3n(Cc3cc(=O)n5cc(Cl)ccc5n3)c2=O)CCC4)cc1 | n
COc1ccc(CCc2nc3nccc(-c4ccc(OC)c(OC)c4)n3n2)cc1OC | 13µM
CCCN(CC1CCOC1)C(=O)Nc1ccccc1C (stereo not drawn) | n
CCN1CCN(C(c2ccccc2)c2c(O)cc(C)n(CCOC)c2=O)CC1 (stereo not drawn) | n
SMILES | Pf Dd2 inh
COc1ccc(CNC(=O)N2CCCCC2c2n[nH]c(C)n2)cc1 (stereo not drawn) | n
CC(C)C[C@@H]1N[C@H](C(=O)O)Cc2cn(Cc3ccncc3)c3cccc1c23 | n
CN(C)c1ccc(-c2ccnc(N[C@H]3CO[C@H]4[C@@H]3OC[C@H]4OC(=O)NCc3ccccc3)n2)cc1 | n
O=C(CCCc1cccs1)N1CCCC(O)(CN2CCCC2)C1 (stereo not drawn) | n
COc1ccc(CCC(=O)NCC(=O)N2CCCCCNC(=O)CC2c2ccccc2)cc1 (stereo not drawn) | n
Cc1cccc(NC(=O)CSc2cn(CC(=O)N3CCC(C)CC3)c3ccccc23)c1C | n
Cc1ccc(CNC(=O)c2sc3nc4n(c(=O)c3c2C)CCCCC4)cc1 | n
N#Cc1ccc(C(=O)N2C[C@@H]3C[C@H](C2)c2c(-c4ccccc4F)ccc(=O)n2C3)cc1 | n
COc1ccc2c(CNCCc3cccs3)c(C(=O)O)n(Cc3cccc(F)c3)c2c1 | n
Cc1ccncc1-c1c(C)nn2c1N(C(=O)Cc1ccc(Cl)cc1)CCC2 | n
O=C([C@@H]1C[C@H](Oc2cccnc2)CN1C(=O)CCc1ccccc1)N1CCOCC1 | n
CN(C)[C@@H]1[C@@H](NS(=O)(=O)c2cc(F)c(F)cc2F)[C@H]2CCO[C@H]21 | n
CCn1cc(-c2c(-c3ccccc3)ncn2CC(=O)O)cn1 | n
COc1ccc(Cn2c(C(=O)O)c(CNC3CCCCC3)c3ccc(C)cc32)cc1 | n
COc1cc2c(cc1Oc1ccccc1)NC(=O)C21CCN(C(=O)Cc2ccccc2)CC1 | n
CCc1ccc(CNC(=O)c2cnc3sc(N(CC)CC)nn3c2=O)cc1 | n
CC#CCn1cc2c3c(cccc31)[C@H](CC(C)C)N[C@H](C(=O)NCc1ccc(OC)cc1)C2 | n
COC(=O)c1ccccc1NC(=O)O[C@@H]1CO[C@H]2[C@@H]1OC[C@@H]2Nc1nccc(-c2ccc(N(C)C)cc2)n1 | 5.01µM
O=C1CCN(Cc2cccnc2)CCCC(C(=O)NC2CCCC2)CCN1 (stereo not drawn) | n
COc1cc2c(cc1CCc1ccccc1)N(C(=O)c1ccn(C)n1)CC21CCN(C(C)=O)CC1 | 10µM
COc1cc(OC)c(N(C)C(=O)c2cc3c(s2)-c2ccccc2OC3)cc1Cl | 8.9µM
O[C@H]1CC[C@@H](Cc2cc(-c3ccc(F)cc3)on2)O[C@@H]1CNC1CCNCC1 | n
CN(C)CCC(=O)N1Cc2ccccc2CC2(CCCCN2CC2CCOCC2)C1 (stereo not drawn) | n
COc1ccc(C)cc1NC(=O)CN1C(=O)COc2ccc(S(=O)(=O)N3CCCCCC3)cc21 | n
CCOc1ccccc1NC(=O)Cn1c(N2CCC(C)CC2)nc(C)cc1=O | 11.2µM
SMILES | Pf Dd2 inh
O=C(c1ccncc1)N1CCCN(CCc2ccccc2)c2ccccc21 | n
Cc1ccc(CNC(=O)C(=O)NCC(c2ccco2)S(=O)(=O)c2ccccc2)cc1 (stereo not drawn) | n
N#Cc1cccc(NC(=O)N2CCc3c(nc(-c4ccc(F)cc4)[nH]c3=O)C2)c1 | n
COc1ccc(NC(=O)CSc2nc3c([nH]c4ccccc43)c(=O)n2C)cc1 | n
Cc1ccc(C(=O)N2C[C@@H](F)[C@@H](OCc3nc4ccccc4n3C)C2)cc1 | n
COc1ccc(C(=O)N2CC[C@H]3NC(=O)N(c4ccc(C(C)C)cc4)C(=O)[C@H]32)cc1 | n
COc1ccc(Cn2c(C(=O)O)c(CNCCc3cc(OC)ccc3OC)c3ccc(C)cc32)cc1 | 8.9µM
O=C(C1CC1)N1CCc2cc(Br)cc(S(=O)(=O)Nc3ccc(F)c(F)c3)c21 | n
COc1cccc(C(=O)NC2CCN(C(=O)c3cc4c(=O)[nH]c(C)cn4n3)CC2)c1 | n
COc1ccc(-c2cnc3n[nH]c(-c4ccc(OC)c(F)c4)c3n2)cn1 | n
COc1ccc(-c2ccc3ncc(Nc4ccccc4C)n3n2)cn1 | 5.6µM
CCOC(=O)c1cc(OC(=O)c2ccc(OC)c(OC)c2)n(-c2ccccc2)n1 | n
COc1ccc([C@@H]2CN(C(=O)c3sccc3C)[C@@H]3C4CCN(CC4)[C@@H]32)cc1 | 10µM
O=C(c1ccc(F)cc1)N1CCCC(c2noc(COc3ccccc3)n2)C1 (stereo not drawn) | n
CN1CCN([C@H]2CCN(C(=O)c3ccc(C#N)nc3)C[C@H]2CCCO)CC1 | n
O=C1CC(c2noc(-c3ccc(F)cc3)n2)CN1c1ccc(F)c(Cl)c1 (stereo not drawn) | n
CN(C)c1nccnc1OC1CCN(C(=O)CCC(=O)c2ccc(F)cc2)C1 (stereo not drawn) | 5.62µM
O=C(Nc1ccc2c(c1)OCCO2)N1CCN(C(=O)N2CC3CC(C2)[C@H]2CCCC(=O)N2C3)CC1 (stereo partly drawn) | n
Cc1sc2c(c1C)c(=O)n(-c1ccc(Cl)cc1)c(=O)n2Cc1cc(=O)n2ccccc2n1 | n
O=C(NC1CCCCC1)N1C2CCC1CN(C1CCNCC1)C2 | n
Cc1cc(CN2CCC3(C2)NC(=O)c2ccccc2O3)no1 (stereo not drawn) | n
CC#CCn1cc2c3c(cccc31)[C@H](CC(C)C)N[C@H](C(=O)NCc1cccs1)C2 | n
CN1C(=O)[C@H]2CN(Cc3cn[nH]c3-c3ccc(F)cc3)C[C@H]2C1=O | n
